Potency, caspase-3 activation and max response data for 7 compounds are collected here from PubChem BioAssay (NCATS).

Values joined by “and” are separate entries in the source; they are usually repeats but may differ in a detail not shown here. Identical values can stand only once. Records with an inconclusive call do not appear. Active and inactive are the calls of the source. Unless noted, calls follow the shape of the dose curve; as a rule, active = well fitted curve in the direction sought with a large enough effect; inconclusive = small, poorly fitted or top-dose-only effect, or another doubt; inactive = no such curve, though single readings can be large; an effect the other way counts as inactive or inconclusive.

A short description of test [1]: Cell Viability - Jurkat (AID 426;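 active = dose-dependent loss of cell ATP signal giving a full or clear fitted curve, ranked by lower potency value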;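 also: potency is read from the fitted curve at half-maximal effect; cells exposed to compound for 40 hours at 37 °C before ATP read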). The following applies: qHTS. In a few lines: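 Cytotoxicity was scored as loss of cellular ATP, measured by luciferase-based luminescence, in Jurkat clone E6-1 cells after 40 h compound treatment; tamoxifen and doxorubicin served as positive controls.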
(In general: In qHTS, concentration-response curves come from the screen itself.)

Test [2] is described as follows: Cell Viability - Hek293 (AID 427;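 active = compounds whose dose-response curve shows a full or clear partial loss of cell viability, called from curve shape rather than a numeric limit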;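 also: potency is read from the fitted curve at half-maximal effect; cells exposed to compound for 40 hours at 37 °C before reading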). As to conditions: qHTS. In a few lines:
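Luminescent ATP read-out (CellTiter-Glo, 20 min RT) after 40 hr compound exposure at 37 °C in complete medium. Signal normalized to DMSO (basal) and 100 uM tamoxifen (100% inhibition); concentration-response fitted with the standard Hill equation to give AC50.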

The nature of test [3]: Cell Viability - SK-N-SH (AID 435; calls by dose curve;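 also: potency is read from the fitted curve at half-maximal effect; compound exposure lasted 40 h at 37 °C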). The following applies: SK-N-SH neuroblastoma cell viability qHTS. In a few lines:
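SK-N-SH neuroblastoma cells (1500/well) treated 40 h at 37 °C in complete medium; viability read as cellular ATP by CellTiter-Glo luminescence. Normalized to DMSO and 100 uM tamoxifen; AC50 from Hill fits of qHTS concentration-response.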

Test [4] in a line: Cellular Toxicity (caspase-3) Jurkat (AID 655).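 Also: cells exposed to compound for 16 h at 37 °C before reading.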 The following applies: Jurkat caspase-3 activation, luminescence; caspase-3 activation: at 92.2 µM (top of the series), DMSO = 0%, tamoxifen = 100%. In a few lines:
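Jurkat cells (5000/well) in complete medium exposed 16 h at 37 C; caspase-3/7 activity read by Caspase-Glo luminescence after 20 min at room temperature. Normalized to DMSO and 100 uM tamoxifen; AC50 from Hill fits.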

A short description of test [5]: Cell Viability - LYMP2-004 (AID 966).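 Also: plate controls were DMSO only for no effect and tetraoctylammonium bromide control for full effect; nearly all actives have a fitted effect of over 65% in size.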 As to conditions: LYMP2-004 lymphoblastoid cell viability, qHTS; series mostly up to 92.2 µM. In a few lines:
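Viable-cell number estimated from ATP luminescence (CellTiter-Glo) in 2500 human lymphoblastoid cells/well after 24 hr at 37 C with compound. AC50 fitted to the standard Hill equation.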

The nature of test [6]: Cell Viability - LYMP2-015 (AID 971).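 Also: 0% = DMSO only and full effect = 92 µM tetraoctylammonium bromide; nearly all actives have a fitted effect of over 55% in size.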 As to conditions: LYMP2-015 lymphoblastoid cell viability; series mostly up to 92.2 µM. In a few lines:
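AC50 values reflect Hill-model fits of ATP-based luminescence (CellTiter-Glo) from a human lymphoblastoid line, 2500 cells/well, treated 24 hr at 37 C.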

The nature of test [7]: Cell Viability - LYMP2-019 (AID 973).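 Also: cells exposed to compound for 24 h at 37 °C; 0% = DMSO alone and full effect = 92 µM tetraoctylammonium bromide; nearly all actives have a fitted effect of over 55% in size.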 As to conditions: LYMP2-019 lymphoblastoid cell line viability; series mostly up to 92.2 µM. In a few lines: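 AC50 values come from Hill-equation modelling of qHTS concentration-response curves, where viability is measured as luciferase-based ATP luminescence in the lymphoblastoid line after 24 hr compound exposure in complete culture medium.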

The nature of test [8]: Cell Viability - LYMP2-021 (AID 974).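 Also: compound exposure lasts 24 hours at 37 °C; % is scaled to controls: 0 for no effect and ±100 for the full control effect; nearly all actives have a fitted effect of over 55% in size.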 The following applies: LYMP2-021 lymphoblastoid cells viability; series mostly up to 92.2 µM. Summed up:
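In qHTS format, compounds are tested against 2500 lymphoblastoid cells per well for 24 h; viable cell number is inferred from ATP-driven luciferase light, and Hill-equation fitting yields AC50 values.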

A short description of test [9]: Cell Viability - LYMP2-025 (AID 976).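 Also: cells exposed to compound for 24 h at 37 °C; plate controls were DMSO only for no effect and tetraoctylammonium bromide control for full effect.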 The following applies: LYMP2-025 lymphoblastoid cell viability; series mostly up to 92.2 µM. In a few lines:
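Luminescent ATP readout after 24 hr treatment of a human lymphoblastoid line (LYMP2-025, 2500 cells/well, 37 C). Reagent developed 30 min at room temperature; AC50 fitted with the Hill equation.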

Test [10] is described as follows: Cell Viability - LYMP2-006 (AID 978).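 Also: cells exposed to compound for 24 hours; % is scaled to controls: 0 for no effect and ±100 for the full control effect; nearly all actives have a fitted effect of over 60% in size.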 The following applies: LYMP2-006 lymphoblastoid cell viability, qHTS; series mostly up to 92.2 µM. Summed up: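 Human lymphoblastoid cells (LYMP2-006), 2500/well in complete medium, were treated with compound for 24 hr at 37 C. Cellular ATP was read by CellTiter-Glo luminescence after 30 min, and AC50 values came from Hill-equation fits of concentration-response data.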

Test [11] is described as follows: Cell Viability - LYMP2-007 (AID 979).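 Also: cells exposed to compound for 24 h before reading; 0% = DMSO only and the negative end = 92 µM tetraoctylammonium bromide; nearly all actives have a fitted effect of over 60% in size.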 The following applies: LYMP2-007 lymphoblastoid cell viability; series mostly up to 92.2 µM. In a few lines: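 Measured via luciferase-based ATP quantitation: lymphoblastoid cells, 24 hr compound exposure at 37 C, AC50 from Hill fits.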
The nature of test [12]: Cell Viability - LYMP2-008 (AID 980).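 Also: cells exposed to compound for 24 h at 37 °C; % is scaled to controls: 0 for no effect and ±100 for the full control effect; nearly all actives have a fitted effect of over 60% in size.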 The following applies: LYMP2-008 lymphoblastoid cell viability, qHTS; series mostly up to 92.2 µM. In a few lines:
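Measured: ATP-dependent luminescence, proportional to viable cell number, in human lymphoblastoid cells treated 24 hr with compound in complete culture medium. Values are AC50s from Hill-equation modelling of qHTS titrations.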

Test [13] is described as follows: Cell Viability - LYMP2-014 (AID 983).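 Also: cells exposed to compound for 24 h at 37 °C; plate controls were DMSO only for no effect and 92 µM tetraoctylammonium bromide for full effect; nearly all actives have a fitted effect of over 50% in size.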 The following applies: LYMP2-014 lymphoblastoid cells, viability qHTS; series mostly up to 92.2 µM. Summed up:
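Quantitative HTS in lymphoblastoid cells: 24 hr compound exposure, then CellTiter-Glo ATP luminescence. Positive control was tetraoctylammonium bromide, 6.4pM to 92 uM.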

Test [14] in a line: Cell Viability - LYMP2-018 (AID 985).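 Also: plate controls were DMSO only for no effect and tetraoctylammonium bromide at 92 µM for full effect; nearly all actives have a fitted effect of over 50% in size.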 As to conditions: LYMP2-018 lymphoblastoid cells, viability (qHTS); series mostly up to 92.2 µM. In a few lines:
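In this qHTS viability assay, cells are treated for 24 hr and cellular ATP is quantified by luciferase-based luminescence, with tetraoctylammonium bromide as positive control.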

Test [15] in a line: Cell Viability - LYMP2-020 (AID 986).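 Also: cells exposed to compound for 24 h at 37 °C; plate controls were DMSO only for no effect and tetraoctylammonium bromide at 92 µM for full effect; nearly all actives have a fitted effect of over 55% in size.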 As to conditions: series mostly up to 92.2 µM. In a few lines:
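Cells at 2500 per well receive a 24 hr compound exposure at 37 C. Viability is measured as ATP-dependent luciferase luminescence, with AC50 modeled from qHTS concentration-response curves.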

Test [16] in a line: Cell Viability - LYMP1-002 - Assay at 40 hr (AID 994).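 Also: 0% = DMSO only and full inhibition = 92 µM tetraoctylammonium bromide; nearly all actives have a fitted effect of over 60% in size.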 As to conditions: LYMP1-002 lymphoblastoid cell viability; series mostly up to 92.2 µM. Summed up: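 Concentration-dependent ATP loss after 40 hr treatment at 37 C defined toxicity; AC50 values were obtained by fitting the standard Hill equation.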
A short description of test [17]: qHTS assay for small molecule antagonists of retinoid X receptor alpha signaling (AID 588546).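 Also: cells stimulated with 9-cis-retinoic acid as agonist; % is scaled to controls: 0 for no effect and ±100 for the full control effect.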 The following applies: HEK293T RXRa-UAS-bla, beta-lactamase ratio, antagonist mode; measured here: W530 green channel, cytotoxicity proxy. Summed up:
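Beta-lactamase reporter inhibition, read as CCF4 fluorescence ratio (ex 405, em 460/530 nm) after 2 h at RT. HEK293T UAS-bla cells, 2500/well, were stimulated with 9-cis-RA at 500 or 100 nM final alongside test compound for 18 h at 37 C.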

In test [18] the target is Voltage-gated inwardly rectifying potassium channel KCNH2 (Homo sapiens) (UniProt Q12809). Briefly: qHTS Assay for Small Molecule Inhibitors of the Human hERG Channel Activity (AID 588834).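 Also: lower thallium flux fluorescence means stronger hERG block; nearly all actives have a fitted effect of over 50% in size.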 Also: potency is read from the fitted curve at half-maximal effect. As to conditions: U2OS BacMam hERG, FluxOR thallium flux fluorescence; series mostly up to 92.2 µM. Summed up:
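Thallium serves as surrogate for K+ influx through BacMam-delivered hERG in U2OS cells. Compounds are added for about 10 minutes after dye loading; stimulation buffer then starts flux, monitored kinetically on FDSS.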

A short description of test [19]: qHTS assay for small molecule agonists of the antioxidant response element (ARE) signaling pathway measured by Nrf2-dependant transcriptional activity - cell viability counter screen (AID 720653; active = well fitted curve in the direction sought with a large enough effect in the repeat runs; an effect the other way counts as inactive or inconclusive; also: % is scaled to controls: 0 for no effect and ±100 for the full control effect). As to conditions: ARE-bla HepG2 viability, CellTiter-Glo ATP luminescence, 16 h; stronger effect = lower value. In a few lines:
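Cytotoxicity counter screen: intracellular ATP quantified by CellTiter-Glo luminescence in the same ARE-bla HepG2 plates, after 16 h compound exposure and a 2 h beta-lactamase substrate step.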

Chain of Voltage-gated inwardly rectifying potassium channel KCNH2 (Homo sapiens) (Q12809 whole entry, looked up): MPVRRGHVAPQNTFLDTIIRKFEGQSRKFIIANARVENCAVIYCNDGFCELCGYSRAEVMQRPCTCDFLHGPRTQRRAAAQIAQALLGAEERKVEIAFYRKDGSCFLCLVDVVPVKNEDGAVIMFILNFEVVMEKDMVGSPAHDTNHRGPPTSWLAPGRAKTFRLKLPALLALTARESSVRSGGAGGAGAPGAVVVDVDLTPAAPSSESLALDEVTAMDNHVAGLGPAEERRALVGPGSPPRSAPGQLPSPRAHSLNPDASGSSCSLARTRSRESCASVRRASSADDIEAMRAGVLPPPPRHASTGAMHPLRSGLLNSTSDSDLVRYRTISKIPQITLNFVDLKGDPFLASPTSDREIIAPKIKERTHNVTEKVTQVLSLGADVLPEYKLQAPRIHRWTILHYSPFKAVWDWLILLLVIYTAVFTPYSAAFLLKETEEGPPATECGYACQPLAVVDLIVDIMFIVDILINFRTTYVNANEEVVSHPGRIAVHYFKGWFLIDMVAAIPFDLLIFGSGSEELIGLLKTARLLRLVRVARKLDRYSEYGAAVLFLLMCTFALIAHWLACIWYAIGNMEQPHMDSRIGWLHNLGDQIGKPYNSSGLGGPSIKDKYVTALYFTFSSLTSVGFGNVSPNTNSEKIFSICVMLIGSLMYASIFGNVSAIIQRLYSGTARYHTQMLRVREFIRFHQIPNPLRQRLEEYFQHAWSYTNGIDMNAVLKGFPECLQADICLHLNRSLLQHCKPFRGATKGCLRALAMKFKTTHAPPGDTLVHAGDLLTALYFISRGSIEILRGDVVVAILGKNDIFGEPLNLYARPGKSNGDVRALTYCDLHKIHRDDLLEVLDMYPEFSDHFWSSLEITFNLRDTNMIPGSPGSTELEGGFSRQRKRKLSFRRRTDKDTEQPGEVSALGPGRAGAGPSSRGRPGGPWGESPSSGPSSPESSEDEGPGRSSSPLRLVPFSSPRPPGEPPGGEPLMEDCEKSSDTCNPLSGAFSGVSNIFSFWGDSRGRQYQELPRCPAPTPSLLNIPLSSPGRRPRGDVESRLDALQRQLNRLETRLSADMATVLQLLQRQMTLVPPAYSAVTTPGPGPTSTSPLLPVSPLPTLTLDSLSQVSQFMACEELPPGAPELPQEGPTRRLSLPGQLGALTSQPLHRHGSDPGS

Take `N#CCCCCC#N`: the Potency in test [1], in test [2] and in test [3] was > 92 µM (inactive) in each case. Moreover, the caspase-3 activation in [4] is -0.898% (inactive). In addition, the Potency entry in [5], in test [6], in test [7], in [8], in [9] and in test [10] was “inactive” each time. For the same compound, the Potency result in [11], in test [12], in test [13], in test [14], in test [15] and in test [16] was “inactive” throughout. In test [18], the Potency entry was “inactive”. Further, the max response is -2.9% in test [17] and 5.3% (inactive) in [19].
For the compound `O=P(OCCCl)(OCCCl)OCCCl`, the Potency in test [1], in test [2] and in test [3] was > 92 µM (inactive) each time. Also, in test [4], the caspase-3 activation was -1.25% (inactive). Further, the Potency result in test [5], in test [6], in [7], in [8], in test [9] and in test [10] was “inactive” throughout. Besides, the Potency entry in [11], in test [12], in test [13], in test [14], in [15] and in test [16] was “inactive” each time. The Potency entry in test [18] was “inactive”. The max response in test [17] is -9.97%; in [19], 4.31% (inactive).
Regarding `CN(C)C(=O)Nc1cccc(C(F)(F)F)c1`, the Potency in test [1], in test [2] and in test [3] was > 92 µM (inactive) each time. Moreover, in [4], the caspase-3 activation was 2.52% (inactive). Besides, the Potency entry in test [5], in test [6], in test [7], in test [8], in [9] and in test [10] was “inactive” each time. In addition, the Potency result in [11], in [12], in test [13], in test [14], in test [15] and in test [16] was “inactive” throughout. Further, the Potency result in test [18] is “inactive”. Besides, the max response in test [17] was -7% and -2.56%; in test [19], -4.03% (inactive) and 2.07% (inactive).
`C=C(Cl)CSC(=S)N(CC)CC`: the Potency in [1] is > 92 µM (inactive); in [2] it was > 92 µM (inactive); in [3], > 92 µM (inactive); in [18], 39.8 µM (active). The caspase-3 activation in [4] is 1.37% (inactive). Further, the Potency entry in test [5], in test [6], in test [8], in test [9], in test [10] and in test [11] was “inactive” in each case. Besides, in [16], the Potency entry was “inactive”. In addition, the figures for the max response in test [17] and in test [19] were -2.71% and -13% (inactive), respectively.
Take `Cc1ccc2c(C)cccc2c1`: the Potency in [1], in [2] and in [3] was > 92 µM (inactive) throughout. In addition, in test [4], the caspase-3 activation is -1.07% (inactive). The Potency result in test [5], in test [6], in test [7], in [8], in [9] and in test [10] was “inactive” in each case. The Potency result in test [11], in [12], in test [13], in [14], in [15] and in [16] was “inactive” each time. The Potency result in test [18] was “inactive”. Further, the max response in test [17] is 4.96%; in test [19], -2.91% (inactive).
With `Oc1cccc(Cl)c1Cl`, the Potency in test [1], in [2] and in [3] was > 92 µM (inactive) in each case. Also, the caspase-3 activation in test [4] was 0.319% (inactive). In addition, the Potency result in test [5], in [6], in [7], in test [8], in [9] and in [10] was “inactive” in each case. The Potency result in test [11], in test [12], in [13], in test [14], in test [15] and in test [16] was “inactive” throughout. For the same compound, the max response in [17] is -4.72%; in [19], 0.417% (inactive).
Consider `N#CCBr`, for which the Potency in test [1], in test [2] and in test [3] was > 92 µM (inactive) each time. For the same compound, in test [4], the caspase-3 activation was 0.425% (inactive). Further, the Potency entry in test [5], in [6], in [7], in [8], in test [9] and in test [10] was “inactive” throughout. Further, the Potency entry in test [11], in test [12], in test [13], in test [14], in [15] and in [16] was “inactive” each time. Also, the Potency entry in test [18] was “inactive”. The max response in test [17] is 1.14%; in [19], -10.6% (inactive).
